The record followed here is PubChem BioAssay (Tox21).

Results filed as inconclusive are left out. A call without a number means that no potency is given here. Calls of active or inactive are those of the source. Calls follow the shape of the dose curve; as a rule, active = well fitted activation curve with a large enough effect in the signal ratio in the repeat runs (not every such curve was filed as active); inconclusive = weak or mixed curves; inactive = flat fitted curve, though single readings scatter; the % refers to the signal ratio.
Potency is read from the fitted curve at half-maximal effect.

The test can be described thus: qHTS assay to identify small molecule agonists of H2AX (AID 1224845). The note with it: CHO-K1 phospho-H2AX Ser139 HTRF, 3 h; series mostly up to 154 µM. An excerpt:
National Center for Advancing Translational Sciences [NCATS]
NIH Chemical Genomics Center [NCGC]
U.S. Environmental Protection Agency [EPA]
National Institutes of Environmental Health Sciences [NIEHS]
National Toxicology Program [NTP]
U.S. Food and Drug Administration [FDA]
HTRF phospho-H2AX (Ser139) assay (Cisbio Bioassays, US) enables the quantitative detection of the histone variant H2AX when phosphorylated on serine 139. When double-stranded DNA breaks, either by ionizing radiation or endogenous physiological processes, H2AX becomes phosphorylated at Ser139. This phospho-Ser139 serves as a sensitive biomarker for the detection of such breaks, localizing the site of DNA repair. So, HTRF phospho-H2AX Ser139 is a pertinent assay to study genome stability, the cell cycle, DNA repair, and it serves as a biomarker for cancer, and to understand aging. Wild type CHO-K1 cells were used to identify the inducers of Phospho-H2AX Ser 139 from the Tox21 10K compound collections.
Tox21 Assay Protocol Summary:
The CHO-K1 cells suspended in culture medium containing 10% FBS were dispensed at 1000 cells/ 3 ul/well in 1536-well white wall/solid bottom plates (Greiner Bio-One North America, NC) using a Multidrop Combi (Thermo Fisher Scientific Inc., Waltham, MA). After the assay plates were incubated at 37C overnight, 23 nl of compounds at 15 concentrations (from 5-48 columns) or positive control (from 1 to 4 columns) were transferred to the assay plates using a Pintool station (Wako, San Diego, CA) into each well resulting in a final DMSO concentration of 0.76%. After 3hr incubation at 37C, 1 uL/well Supplemented Lysis buffer (diluted 100 fold blocking reagent in lysis buffer) (HTRF Phospho-H2A.X (S139) Assay kit from Cisbio US Inc., Bedford, MA) was added using a Flying Reagent Dispenser (FRD) (Aurora Discovery, CA). After 10sec spin at 1000 rpm in a plate centrifuge, the assay plates were incubated at room temperature for 30 min. Then followed by the addition of 1 uL/well detection buffer (containing a mixture of two antibodies, one labeled with cryptate, Anti pH2AX (S139)-K and another labeled with d2, Anti H2AX-d2) using FRD. After incubation at room temperature for 24 hr, the time resolved fluorescence at excitation 320 nm and emissions at 665 nm and 620 nm was measured using an Envision plate reader (PerkinElmer, Waltham, MA).
(In general: In qHTS, concentration-response curves come from the screen itself.)
`CC(CO)(CO)[N+](=O)[O-]`: the Potency entry was “inactive”. For `C=CC(C)(CCC=C(C)C)OC(=O)CC` (stereo not given) the value was “inactive”; for `OCCCCCO`, “inactive”. For `CC1=NS(=O)(=O)c2cc(Cl)ccc2N1` the value was “inactive”; for `CCN[C@H]1C[C@H](C)S(=O)(=O)c2sc(S(N)(=O)=O)cc21`, “inactive”; for `CC(C)(C)c1ccc(-c2ccc(C(C)(C)C)cc2)cc1`, “inactive”. Consider `CC(=O)OCC(=O)[C@@]1(O)[C@H](C)C[C@H]2[C@@H]3CCC4=CC(=O)C=C[C@]4(C)[C@@]3(F)[C@@H](O)C[C@@]21C`, for which the Potency entry was “inactive”. For `Cc1ccccc1N=C(N)N=C(N)N` the value was “inactive”; for `C[N+](C)(CCOc1ccccc1)Cc1cccs1`, “inactive”; for `C[N+](C)(C)CCCCCCCCCC[N+](C)(C)C`, “inactive”. On to `NC(=O)N1c2ccccc2CC(=O)c2ccccc21`, for which the Potency result was “inactive”. For `[O-][n+]1cccc(CO)c1` the value was “inactive”. For `C[C@@H]1C[C@H]2[C@@H]3C[C@H](F)C4=CC(=O)C(Cl)=C[C@]4(C)[C@@]3(F)[C@@H](O)C[C@]2(C)[C@@]1(O)C(=O)CO` the value was “inactive”; for `Nc1ccn([C@@H]2O[C@H](CO)[C@@H](O)C2O)c(=O)n1` (stereo not given in full), 56.6 µM (active); for `CCCCCCCCCCCCCCCCCCO`, “inactive”. For `CCCCCCC1CCC(=O)O1` (stereo not given) the value was “inactive”; for `C[C@@H]1CCC[C@H](C)N1`, “inactive”; for `COCCOC[C@H](CC1(C(=O)NC2CCC(C(=O)O)CC2)CCCC1)C(=O)Oc1ccc2c(c1)CCC2` (stereo not given in full), “inactive”. On to `O=C(O)c1cn(C2CC2)c2cc(N3CCNCC3)c(F)cc2c1=O`, for which the Potency entry was “inactive”. With `C=CCOCC(O)CO` (stereo not given), the Potency result was “inactive”. `CCOC(=O)C(=O)CCCCCCl`: the Potency result was “inactive”. Consider `CC1(C)OC[C@@H](COC(=O)CCc2ccc(OC[C@@H](O)CNCCNC(=O)N3CCOCC3)cc2)O1`, for which the Potency result is “inactive”. Consider `Nc1ccncc1N`, for which the Potency result was “inactive”.

Regarding `CC[N+](CC)(CC)CCOc1cccc(OCC[N+](CC)(CC)CC)c1OCC[N+](CC)(CC)CC`, the Potency entry is “inactive”.

`CC[N+](CC)(CC(=O)Nc1c(C)cccc1C)Cc1ccccc1` (tested in a mixture with another compound): the Potency result was “inactive”. In the case of `O=S(=O)(O)c1cccc2ccccc12`, the Potency entry was “inactive”. Regarding `CCOC(=O)COC(=O)c1ccccc1C(=O)OCC`, the Potency entry was “inactive”. For `CC(=O)O[C@@]12CO[C@@H]1C[C@H](O)[C@@]1(C)C(=O)[C@H](O)C3=C(C)[C@@H](OC(=O)[C@H](O)[C@@H](NC(=O)OC(C)(C)C)c4ccccc4)C[C@@](O)([C@@H](OC(=O)c4ccccc4)[C@H]21)C3(C)C` the value was “inactive”. Take `CC1(C)[C@@H]2CC[C@@]1(C)[C@H](O)C2`: the Potency result is “inactive”.

Turning to `CC(=O)Oc1cccc(C)c1`, the Potency entry was “inactive”. Turning to `O=C(c1ccccc1)C1(O)CCCCC1`, the Potency entry was “inactive”.

`CCOC(=O)c1cnc2c(cnn2CC)c1NN=C(C)C`: the Potency entry is “inactive”. For `COc1cc(C(=O)OC(COCCC(C)C)CN2CCOCC2)cc(OC)c1OC` (stereo not given) the value was “inactive”; for `C[N+]1(C)CCCC(OC(=O)C(O)(c2ccccc2)c2ccccc2)C1` (stereo not given), “inactive”. On to `C[N+]12CCC(CC1)C(OC(=O)C(O)(c1ccccc1)c1ccccc1)C2` (stereo not given), for which the Potency result is “inactive”. For `CC(C)(C#N)Nc1nc(Cl)nc(NC2CC2)n1` the value was “inactive”. As for `O=C1CCCCCCCCCCCCCCO1`, the Potency entry was “inactive”.

Consider `[K+]`, for which the Potency result is “inactive”. For `CC(C)C(=O)OC(=O)C(C)C` the value was “inactive”; for `COc1cc(-c2ccc(=O)[nH]n2)ccc1OC(F)F`, “inactive”.
